Measured values reported in PubChem BioAssay AID743326 (National Center for Advancing Translational Sciences (NCATS), 2014).
A number with no mark means an inactive call. The source made the active and inactive calls. Calls come from the whole dose curve.

Assay: qHTS profiling of Chloroquine Analogs as inhibitors of Plasmodium falciparum (DD2) proliferation
Conditions: Potency: Plasmodium falciparum Dd2 proliferation inhibition; series mostly up to 28.7 µM; activity change, negative = inhibition: at the top concentration
Source text: Plasmodium falciparum is a virulent malarial parasite that kills 1-2 million people worldwide each year. Transmitted by mosquitoes, the sporozoite form of the parasite enters the blood stream to infect hepatocytes, where they become merozoites that infect red blood cells (erythrocytes). Within erythrocytes, merozoites begin a […] cycle of growth and division, after which the parasite is released to infect new red blood cells. Gametocytes, which form within erythrocytes as well, circulate in the bloodstream and are ingested by the mosquito, thereby completing the life cycle. To profile malarial isolates for differential chemical responses and to identify inhibitors of malarial growth, an assay that measures P. falciparum growth and replication within erythrocytes was employed. This assay uses a DNA binding fluorescent dye (SYBR Green) to detect parasite DNA following cell lysis. Because mature erythrocytes lack DNA, only Plasmodium-derived DNA is detected.
The SYBR Green viability assay was adapted from a method described previously (Plouffe et al., 2008). For screening 3 ul culture medium was dispensed into 1536 well black clear bottom plates (Aurora Biotechnologies) using a Multidrop Combi (Thermo Fisher Scientific Inc.), 23 nL compounds in DMSO were added by a pin tool (Kalypsys), and 5 ul of erythrocytes infected with P. falciparum (0.3% parasitemia, 2.5% hematocrit final concentration) were added. The plates were incubated at 37 C in a humidified incubator in 5% CO2 for 72 h, and 2 ul lysis buffer (20 mM Tris HCl, 10 mM EDTA, 0.16% saponin, 1.6% triton X, 10X SYBR Green I supplied as 10,000X […] by Invitrogen) was added to each well. The plates were mixed for 25 sec with gentle shaking and incubated overnight at room temperature in the dark. The following morning, fluorescence intensity at 485(14) nm excitation and 535(25) nm emission wavelengths was measured on an EnVision (Perkin Elmer) plate reader. Plate reads were normalized relative to the control inhibitor (0.29 uM artemisinin) and vehicle (DMSO) wells present on each plate and then corrected by an algorithm using vehicle-only control plates at the beginning and end of the compound plate stack.

SMILES	Potency	activity change, negative = inhibition
COc1ncnc(NS(=O)(=O)c2ccc(N)cc2)c1OC	1.88 µM (active)	
C=CC(C)=C[C@@]1(C)SC(=O)C(C)=C1O		0.0824%
OB1OCc2cc(F)ccc21		5.84%
CCN(CC)CCOCCOC(=O)C(CC)(CC)c1ccccc1		-57.6%
CNCCC(Oc1ccccc1OC)c1ccccc1 (stereo not given)		-94%
C[C@@H]1[C@@H](CC(C[C@H]2O[C@@H]3O[C@]4(C)CC[C@@H]5[C@H](C)CC[C@@H]([C@H]2C)[C@@]35OO4)C(=O)NCc2ccc(F)cc2)O[C@@H]2O[C@]3(C)CC[C@H]4[C@H](C)CC[C@@H]1[C@@]24OO3 (stereo not given in full)		-100%
C/C(=C\c1csc(C)n1)[C@@H]1C[C@@H]2O[C@]2(C)CCC[C@H](C)[C@H](O)[C@@H](C)C(=O)C(C)(C)[C@@H](O)CC(=O)O1		24.3%
CC(=O)N(O)CCCP(=O)(O)O		-91.8%
CNC(=O)c1cc(Oc2ccc(NC(=O)Nc3ccc(Cl)c(C(F)(F)F)c3)cc2)ccn1		183%
CCc1ccc(OCc2ccccc2C(=O)Nc2ccc3nc(C)cc(N)c3c2)cc1		-100%
CC[C@H]1OC(=O)[C@H](C)[C@@H](O[C@H]2C[C@@](C)(OC)[C@@H](O)[C@H](C)O2)[C@H](C)[C@@H](O[C@@H]2O[C@H](C)C[C@H](N(C)C)[C@@H]2O)[C@](C)(O)C[C@@H](C)CN(C)[C@H](C)[C@@H](O)[C@]1(C)O		-94.5%
CCCCN(CCCC)CCC(O)c1cc2c(Cl)cc(Cl)cc2c2cc(C(F)(F)F)ccc12 (stereo not given)		210% [at 14.2 µM]
CCOc1ccc(F)cc1C1(O)C(N)=Nc2ccc(Cl)cc21 (stereo not given)	0.0668 µM (active)	
C[C@@H]1[C@@H](C(=O)C[C@H]2O[C@@H]3O[C@]4(C)CC[C@@H]5[C@H](C)CC[C@@H]([C@H]2C)[C@@]35OO4)O[C@@H]2O[C@]3(C)CC[C@H]4[C@H](C)CC[C@@H]1[C@@]24OO3	0.0013 µM (active)	
CSc1cccc(NC(=O)CC[C@H]2O[C@@H]3O[C@]4(C)CC[C@H]5[C@H](C)CC[C@@H]([C@@H]2C)[C@@]35OO4)c1	0.0266 µM (active)	
C[C@@H]1Cc2c([nH]c3cc(Cl)c(F)cc23)[C@]2(N1)C(=O)Nc1ccc(Cl)cc12		-101%
O[C@H](c1cc(C(F)(F)F)nc2c(C(F)(F)F)cccc12)[C@H]1CCCCN1		192% [at 14.2 µM]
CC1=CC(=O)c2ccccc2C1=O		-98.6%
Oc1cc(Cl)ccc1Oc1ccc(Cl)cc1Cl	3.35 µM (active)	
CCCCCCCCCCOc1cc2c(=O)c(C(=O)OCC)c[nH]c2cc1OCC		-98.2%

SMILES	Potency	activity change, negative = inhibition
Cc1cccc(C)c1NC(=O)C(C)N (stereo not given)		-16% [at 14.2 µM]
O=C(O)c1cn(C2CC2)c2cc(N3CCNCC3)c(F)cc2c1=O		-13.3%
CC(=O)O[C@@]12CO[C@@H]1C[C@H](O)[C@@]1(C)C(=O)[C@H](O)C3=C(C)[C@@H](OC(=O)[C@H](O)[C@@H](NC(=O)OC(C)(C)C)c4ccccc4)C[C@@](O)([C@@H](OC(=O)c4ccccc4)[C@H]21)C3(C)C		-97.1%
C=CCON=C(C[C@H]1O[C@@H]2O[C@]3(C)CC[C@@H]4[C@H](C)CC[C@@H]([C@H]1C)[C@@]24OO3)[C@H]1O[C@@H]2O[C@]3(C)CC[C@H]4[C@H](C)CC[C@@H]([C@@H]1C)[C@@]24OO3		197%
COc1cc(C=CC(=O)CC(=O)C=Cc2ccc(O)c(OC)c2)ccc1O	5.3 µM (active)	
CCN(CC)CCCC(C)Nc1ccnc2cc(Cl)ccc12 (stereo not given)		193%
Cc1cccc(C)c1OCC(N)C(C)C (stereo not given)	5.95 µM (active)	
COc1ccc2nc3cc(Cl)ccc3c(Nc3cc(CN4CCCC4)c(O)c(CN4CCCC4)c3)c2n1		-103%
CC(CNC1CCCCC1)OC(=O)c1ccccc1 (stereo not given)		-39.4% [at 14.2 µM]
Cc1oncc1C(=O)Nc1ccc(C(F)(F)F)cc1		-19.1%
CCc1nc(N)nc(N)c1-c1ccc(Cl)cc1		-2.13%
C=Cc1c(C)c2cc3nc(cc4[nH]c(cc5nc(cc1[nH]2)C(C)=C5CCC(=O)OC)c(CCC(=O)O)c4C)[C@@]1(C)C3=CC=C(C(=O)OC)[C@H]1C(=O)OC	0.359 µM (active)	
COc1cccc(CCc2ccccc2OCC(CN(C)C)OC(=O)CCC(=O)O)c1 (stereo not given)	0.943 µM (active)	
C[C@H]1Cc2c([nH]c3cc(Cl)c(F)cc23)[C@@]2(N1)C(=O)Nc1ccc(Cl)cc12		-103%
CN(C)CC/C=C1\c2ccccc2COc2ccccc21	1.43 µM (active)	
COc1cc(NC(C)CCCN)c2ncccc2c1 (stereo not given)		193% [at 14.2 µM]
C[N+]1(C)CCC(=C(c2ccccc2)c2ccccc2)CC1		-90.3% [at 14.2 µM]
C[C@H](N)CN1CCc2ccc(Br)cc21	1.88 µM (active)	
COc1ccc(CCN(C)CCCC(C#N)(c2ccc(OC)c(OC)c2)C(C)C)cc1OC (stereo not given)		178%
COC(=O)C1C2CC3c4[nH]c5cc(OC)ccc5c4CCN3CC2CC(OC(=O)c2cc(OC)c(OC)c(OC)c2)C1OC (stereo not given)		196% [at 57.5 µM]
